# Assay outcomes (PubChem)
# Shown are actives, neighbours in structure and some others; about 6.7% of the full set was active somewhere.
# Pf Dd2 inh = P. falciparum Dd2 growth inhibitors, primary screen, SYBR Green fluorescence, single dose replicates | 72 h; hits give low values | activity change, % at 10 µM | hit rate 2.3% among 94,000 | AID 1159554, 2015; in the data active means activity change below about -80%
# Tcruzi prolif = T. cruzi intracellular proliferation inhibitors, primary screen, cell-based, beta-gal Tulahuen parasites, NIH3T3 host, luminescence | T. cruzi beta-gal in NIH3T3, GalScreen luminescence, 90 h | inhibition, % at 8.34 µM | hit rate 5.9% among 77,000 | AID 624255, 2012;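 active means mean inhibition above about 93%, with at least 55% of replicates each passing it, limit read from the data, passing the limit was not always enough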
# C diff growth = C. difficile growth inhibitors, primary screen, HTS; growth activity, negative = inhibition, % at 16 µg/mL (by protocol); AID 1259249, 2017; hit rate 0.25% among 86,000; Clostridium difficile clinical isolate growth, OD600, 24 h; hits give low values;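 active means mean growth activity at or below -80% and every replicate also at or below -80%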;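 further: 0% = DMSO wells and -100% = levofloxacin 16 µg/mL wells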
# The depositor's hits bear a star; ? = inconclusive; . = no result given; ! = not confirmed by another sample.
SMILES,Pf Dd2 inh,Tcruzi prolif,C diff growth
CC(C)NC(=O)N(C)C[C@H]1OCCCC[C@@H](C)Oc2ccc(NS(=O)(=O)c3cn(C)cn3)cc2C(=O)N([C@@H](C)CO)C[C@H]1C,17.4,.,5.9
CN(C[C@@H]1N[C@H](CO)[C@@H]1c1ccc(C2=CCCC2)cc1)S(C)(=O)=O,-45.6,69.0,0.2
Cc1ccccc1-c1cnc2c(c1)C(=O)N([C@H](C)CO)C[C@H](C)[C@H](CN(C)C(=O)c1ccncc1)O2,9.0,36.5,2.2
CCCC#Cc1ccc2c(c1)[C@@H]1[C@@H](CCN1S(=O)(=O)c1ccccc1C)[C@@H](CO)N2,-84.4*,.,36.9
C[C@H](CO)N1C[C@H](C)[C@@H](CN(C)Cc2ccc(Oc3ccccc3)cc2)Oc2ccc(NS(=O)(=O)c3cn(C)cn3)cc2CC1=O,-90.2*,-73.9,-1.7
C[C@@H]1CCCCO[C@@H](CN(C)Cc2ccc(C(=O)O)cc2)[C@@H](C)CN([C@H](C)CO)C(=O)c2cc(NC(=O)C3CCCCC3)ccc2O1,22.8,-17.1,-8.6
C[C@H]1CN([C@@H](C)CO)S(=O)(=O)c2ccc(-c3ccc(C#N)cc3)cc2O[C@H]1CN(C)CC1CC1,-91.2*,-47.6,4.9
C[C@@H]1CN([C@@H](C)CO)C(=O)c2cc(NC(=O)Nc3ccccc3)ccc2O[C@@H](C)CCCCO[C@@H]1CN(C)C(=O)C1CCCCC1,-83.5*,35.1,-0.8
COc1ccc(S(=O)(=O)N(C)C[C@@H]2OCCCC[C@H](C)Oc3ccc(NS(=O)(=O)c4ccc(Cl)cc4)cc3C(=O)N([C@@H](C)CO)C[C@H]2C)cc1,-25.0,.,2.5
COc1ccc(NC(=O)Nc2ccc3c(c2)C(=O)N([C@H](C)CO)C[C@@H](C)[C@H](CN(C)S(=O)(=O)c2ccccc2)OCCCC[C@@H](C)O3)cc1,-82.5*,-25.6,-3.8
CCS(=O)(=O)N1CCC2(CC1)CN(Cc1ccccc1)[C@@H](CO)c1c2c2ccc(OC)cc2n1C,-11.5,.,1.9
C[C@@H]1CN([C@@H](C)CO)C(=O)c2cc(NC(=O)Nc3ccc(C(F)(F)F)cc3)ccc2O[C@@H](C)CCCCO[C@H]1CN(C)Cc1ccc(C(=O)O)cc1,47.0,23.6,-10.6
C[C@H](CO)N1C[C@H](C)[C@@H](CN(C)Cc2cccc(F)c2)OCc2ccccc2-c2c(n(C)c3ccccc23)C1=O,-64.8,.,22.2
C[C@@H]1CN([C@@H](C)CO)S(=O)(=O)c2ccc(C#Cc3ccc(F)cc3)cc2O[C@H]1CN(C)C(=O)NC1CCCCC1,-41.2,83.7,-1.1
C[C@@H]1CN([C@H](C)CO)S(=O)(=O)c2ccc(C#Cc3ccc(F)cc3)cc2O[C@@H]1CN(C)C(=O)NC1CCCCC1,-2.6,78.3,3.3
C[C@@H]1CN([C@@H](C)CO)C(=O)c2cc(NS(=O)(=O)c3cccs3)ccc2O[C@@H](C)CCCCO[C@@H]1CN(C)C(=O)Nc1ccc(C(F)(F)F)cc1,-82.2*,.,-10.6
COc1ccc2c3c(n(C)c2c1)[C@H](CO)N(C(=O)Nc1ccc(F)cc1)CC31CCN(S(=O)(=O)c2cccc(F)c2)CC1,-88.0*,.,-3.5
C[C@H](CO)N1C[C@H](C)[C@H](CN(C)Cc2ccc(C(=O)Nc3ccccc3N)cc2)Oc2ccc(NS(=O)(=O)c3ccccc3)cc2CC1=O,-85.5*,56.0,-10.9
C[C@@H]1CN([C@@H](C)CO)C(=O)Cc2cc(NS(=O)(=O)c3ccc(F)cc3)ccc2O[C@H]1CN(C)S(=O)(=O)c1ccc(Cl)cc1,-67.7,-11.8,-5.7
Cc1cccc(-c2ccc([C@H]3[C@H]4CN(C(=O)c5ccncc5)CCCCN4[C@H]3CO)cc2)c1,2.5,31.8,12.1
CCCC(=O)Nc1ccc2c(c1)OC[C@@H](C)N(C(=O)CC)C[C@H](C)[C@@H](OC)CN(C)C2=O,6.2,-6.1,.
COc1ccc(CN(C)C[C@@H]2OCCCC[C@H](C)Oc3ccc(NC(=O)Nc4cccc5ccccc45)cc3C(=O)N([C@@H](C)CO)C[C@H]2C)cc1,-79.9,93.6,-57.0
COc1ccc(NC(=O)Nc2ccc3c(c2)C(=O)N([C@@H](C)CO)C[C@@H](C)[C@@H](CN(C)C)OCCCC[C@H](C)O3)cc1,-16.6,27.3,-1.8
CO[C@@H]1CN(C)C(=O)c2cc(NC(=O)c3cc(C)on3)ccc2OC[C@@H](C)N(CC2CC2)C[C@H]1C,17.3,-7.5,.
C[C@@H]1CN([C@H](C)CO)C(=O)c2c(c3ccccc3n2C)-c2ccccc2CO[C@H]1CN(C)C(=O)C1CC1,40.0,9.7,-4.4
SMILES,Pf Dd2 inh,Tcruzi prolif,C diff growth
N#Cc1ccc(-c2ccc3c(c2)[C@@H]2[C@@H](CCN2C(=O)C2CCCC2)[C@@H](CO)N3)cc1,-75.8,.,-15.0
Cc1ccc(-c2ccc([C@H]3[C@@H](CO)N4CCCCN(C(=O)Nc5ccccc5)C[C@H]34)cc2)cc1,-32.1,57.3,-0.2
C[C@@H]1CN([C@@H](C)CO)C(=O)c2cc(NS(C)(=O)=O)ccc2O[C@@H](C)CCCCO[C@H]1CN(C)C(=O)Nc1ccc(C(F)(F)F)cc1,-15.8,.,7.0
CCCN(C)C[C@H]1Oc2cc(C#Cc3ccccc3OC)ccc2S(=O)(=O)N([C@H](C)CO)C[C@H]1C,-80.7*,78.6,2.5
COc1cccc(C#Cc2ccc3c(c2)O[C@@H](CN(C)C(=O)c2ccccn2)[C@@H](C)CN([C@H](C)CO)S3(=O)=O)c1,-72.6,?,-3.5
C[C@H](CO)N1C[C@H](C)[C@@H](CN(C)CC2CCCCC2)Oc2ccc(NC(=O)Cc3cn(C)c4ccccc34)cc2CC1=O,-52.0,10.1,4.2
COc1ccc2c3c([nH]c2c1)[C@@H](CO)N(Cc1ccncc1)CC31CCN(Cc2ccc(-c3ccccn3)cc2)CC1,-90.8*,.,4.1
CC(C)NC(=O)Nc1ccc2c(c1)CC(=O)N([C@@H](C)CO)C[C@@H](C)[C@H](CN(C)Cc1ccc(Cl)c(Cl)c1)O2,-82.0*,.,3.7
C[C@H]1CN([C@@H](C)CO)C(=O)Cc2cc(NC(=O)Nc3ccccc3)ccc2O[C@H]1CN(C)CC1CC1,-75.1,33.7,-5.5
C(=C\c1ccc(C2[C@@H]3CN(Cc4nccs4)C[C@H]2N3)cc1)/c1ccccc1 (stereo partly drawn),-88.2*!,.,46.9
Cc1ccccc1-c1ccc([C@H]2[C@H]3CN(C(=O)Cc4ccccn4)CC(=O)N3[C@H]2CO)cc1,-32.9,.,-3.8
OC[C@@H]1[C@H](c2ccc(C3=CCCC3)cc2)[C@@H](CNC2CCCC2)N1CC1CC1,-90.7*,.,41.6
C[C@H](CO)N1C[C@H](C)[C@@H](CN(C)C(=O)Nc2ccc(C(F)(F)F)cc2)Oc2c(NC(=O)C3CCOCC3)cccc2C1=O,1.8,-46.9,2.6
O=C(C1CCCC1)N1CC(=O)N2[C@H](CO)[C@@H](c3ccc(C#CCc4ccccc4)cc3)[C@H]2C1,-43.2,.,20.3
CO[C@H]1CN(C)C(=O)c2cc(NC(C)=O)ccc2OC[C@H](C)N(Cc2ccncc2)C[C@H]1C,-80.4*,-13.3,.
COc1ccc(NC(=O)Nc2ccc3c(c2)C(=O)N([C@@H](C)CO)C[C@@H](C)[C@@H](CN(C)Cc2ccc4c(c2)OCO4)OCCCC[C@@H](C)O3)cc1,-83.0*,85.3,16.2
C[C@H](CO)N1C[C@H](C)[C@@H](CN(C)C(=O)Nc2ccc(F)cc2)Oc2c(NC(=O)Nc3cccc4ccccc34)cccc2C1=O,-42.6,92.5,-2.5
